In the library only some 5.3% were active in any assay of this set; here they are far more common.
ALOX15B inhib: inhibitors of human 15-lipoxygenase 2 (ALOX15B); purified 15hLO-2, xylenol orange hydroperoxide absorbance; Potency, µM (top dose mostly 57.1 µM), actives largely listed as inhibitors; 110,000 tested, 0.56% active; AID 881; note: nearly all actives have a fitted effect of over 60% in size
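Read-out: hydroperoxide product oxidises ferrous iron, measured as xylenol orange complex via the 573-to-405 nm absorbance ratio after 30 min. Reaction: 50 nM enzyme, 15 min compound preincubation, 45 uM arachidonic acid, 90 min RT, Hepes pH 7.5 with Triton X-100.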
IMPase Li cell: cell-permeable IMPase inhibitors with lithium potentiation. CHO-M1 cells, IP1 TR-FRET (IP-One), carbachol + lithium. Potency, µM (series often up to 59.4 µM), actives largely listed as inhibitors. 210,000 tested, 0.35% active. AID 1457;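 note: IP1 builds up when IMPase is blocked and the TR-FRET signal falls; nearly all actives have a fitted effect of over 50% in size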
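Concentration–response in CHO-M1 cells, lithium-potentiated; 30 min at 37C. IP1 detected by competitive TR-FRET after 10 min lysis at RT. Hill-fitted AC50.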
HPGD inh: HPGD (human) dehydrogenase inhibition; P15428; 150,000 tested, 4.3% active; Potency, µM, usual class: inhibitors; purified HPGD, NADH fluorescence kinetic, PGE2 substrate; AID 894; active = well fitted inhibition curve with a large enough effect, not every such curve was filed as active; inconclusive = small, poorly fitted or top-dose-only effect, or another doubt; inactive = no such curve, though single readings can be large or run the other way
Target sequence (P15428 whole entry, looked up): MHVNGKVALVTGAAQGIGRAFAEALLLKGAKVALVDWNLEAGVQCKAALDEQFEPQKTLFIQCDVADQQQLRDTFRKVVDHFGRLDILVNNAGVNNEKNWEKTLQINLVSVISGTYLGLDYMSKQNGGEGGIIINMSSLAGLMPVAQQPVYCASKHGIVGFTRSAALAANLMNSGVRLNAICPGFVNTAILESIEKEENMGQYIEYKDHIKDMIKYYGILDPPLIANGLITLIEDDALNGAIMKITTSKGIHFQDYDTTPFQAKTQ
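20 nM HPGD preincubated 15 min at room temperature with compound in 50 mM Tris-HCl pH 8, 0.01% Tween 20. Started with 1 mM NAD+ and 30 uM prostaglandin E2; NADH fluorescence (360/450 nm) read 5 times over 30-s intervals, last minus first.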
IMPase cell inh: cell-permeable inhibitors of inositol monophosphatase (IMPase). P97697. AID 901. 120,000 tested, under 10 active. inhibition (IP1 accumulation), % at 46.1 µM. CHO-M1 cells, IP1 accumulation, HTRF TR-FRET ratio; active = well fitted curve in the direction sought with a large enough effect in the signal ratio, not every such curve was filed as active; inconclusive = small, poorly fitted or top-dose-only effect, or a change in a side signal; inactive = no such curve, though single readings can be large or run the other way; the % refers to the signal ratio;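 note: cells stimulated with carbachol in lithium chloride buffer; higher means more IMPase inhibition seen as more IP1 and lower FRET ratio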
Target sequence (P97697 whole entry, looked up): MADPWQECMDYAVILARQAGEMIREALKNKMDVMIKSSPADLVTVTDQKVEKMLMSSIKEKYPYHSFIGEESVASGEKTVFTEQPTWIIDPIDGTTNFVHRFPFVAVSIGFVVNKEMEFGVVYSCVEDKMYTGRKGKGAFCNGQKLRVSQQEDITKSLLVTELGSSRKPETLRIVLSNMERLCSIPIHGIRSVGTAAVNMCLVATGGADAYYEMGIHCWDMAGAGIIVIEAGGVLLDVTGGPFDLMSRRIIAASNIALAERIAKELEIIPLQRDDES
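In this qHTS, compounds (final up to 46 uM) act on CHO-M1 cells that are then activated through the M1 receptor with carbachol, in pH 7.4 buffer containing 50 mM LiCl, for 30 min. IP1 accumulation is quantified by the IP-One immunoassay.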
12-hLO inh: inhibitors of human 12-lipoxygenase (ALOX12). P18054. purified 12-hLO, xylenol orange hydroperoxide absorbance. Potency, µM (doses to about 57.1 µM), usual class: inhibitors. 150,000 tested, 0.12% active; note: nearly all actives have a fitted effect of over 55% in size
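Xylenol orange chromogenic assay: hydroperoxide from 12hLO oxidises Fe(II), giving red-shifted Fe(III)-XO absorbance. Conditions: 150 nM enzyme, 40 uM arachidonic acid, 25 mM Hepes pH 7.0, 0.01% Triton X-100, 30 min, room temperature.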
PNC inhibitor: blocks assembly of the perinucleolar compartment. PC3M PTB-GFP, PNC prevalence imaging, 16 h; active compounds read low. activity change (PNC), negative = inhibition, % at 10 µM. 140,000 tested, 3.1% active. AID 2417;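 active = readout at or below -70, meaning at least 70% loss of cells showing the perinucleolar compartment, a nuclear body marking cancer cells; inconclusive = readout between -30 and a set limit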
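PC3M cells stably expressing PTB-GFP, 750–1000 cells/well, treated 16 h at 37 °C with compound (23 nl of library stock), in duplicate. After paraformaldehyde fixation and Hoechst stain, imaged at 20x; PNC prevalence scored by image analysis.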
Hits are given with their value; – = inactive; ? = inconclusive; · = not tested or not shown. Unless noted, calls come from the whole dose curve; as a rule, active = well fitted curve in the direction sought with a large enough effect; inconclusive = small, poorly fitted or top-dose-only effect, or another doubt; inactive = no such curve, though single readings can be large; an effect the other way counts as inactive or inconclusive.

SMILES | ALOX15B inhib | IMPase Li cell | HPGD inh | IMPase cell inh | 12-hLO inh | PNC inhibitor
CSc1nc2sc3c(c2c(=O)n1C)CCC(C)C3 (stereo not drawn) | – | – | – | – | – | –
CNc1ncnc2ccc(-c3ccccc3C)cc12 | – | – | · | · | · | ·
CCN(C(=O)c1ccc2c(Cl)c3c(nc2c1)CCC3)c1cccc(C)c1 | · | – | 12.6µM | · | – | –
CCCc1cc(=O)[nH]c(SCc2nc3ccc([N+](=O)[O-])cc3[nH]2)n1 | · | – | 18µM | · | – | –
COc1ccc(Nc2ccc(C(=O)O)cc2[N+](=O)[O-])cc1 | · | – | – | – | – | –
CC1CCCN(C(=O)C2CCN(CC3CC=CCC3)CC2)C1 (stereo not drawn) | – | – | – | – | – | -100.0
CN(C)C(=S)Nn1c(-c2ccccc2)nc2ccccc2c1=O | · | – | – | · | – | –
O=[N+]([O-])c1cccc(-c2nc(Oc3ccc(Cl)cc3)c3ccccc3n2)c1 | · | – | 25µM | · | – | ?
CC(C)(C)CC(=O)N1CCC(c2nc3c(nnn3Cc3c(F)cccc3Cl)c(=O)[nH]2)CC1 | – | · | · | – | – | –
O=C(Cn1[nH]c(=O)c2ccccc2c1=O)Nc1cccnc1 | · | – | · | · | · | ·
COc1ccc(NC(=S)NCCc2ccc(Cl)cc2)c(OC)c1 | 25µM | – | – | ? | ? | –
CCOCC(=O)Nc1ccc(C)c(Cl)c1 | – | – | 16µM | – | – | –
CCOC(=O)c1c(Nc2nc(C)c(C(=O)NC)s2)sc(C)c1C | – | – | – | – | – | -82
O=C(NCc1ccc(Cl)cc1)c1ccc(Cl)cc1[N+](=O)[O-] | – | – | 15.8µM | – | – | –
Cc1cc(=O)[nH]c(S/C=C/c2ccccc2)n1 | – | – | 20µM | – | – | –
COc1cccc(Cn2c(=O)cnc3cnc(N4CCOCC4)nc32)c1 | – | – | ? | · | – | ·
Fc1ccc(-c2nnc3sc(C4COc5ccccc5O4)nn23)cc1 (stereo not drawn) | – | – | 28µM | ? | – | –
CC1CCN(c2c(NCc3ccc(C(=O)N4c5ccccc5CC4C)cc3)c(=O)c2=O)CC1 (stereo not drawn) | · | – | 12.6µM | – | – | –
Cc1ccc(C(=O)Nc2cc([N+](=O)[O-])ccc2C)cc1 | · | – | · | · | · | ·
COc1ccc(C(=O)NCc2nnc(SCC(=O)N3CCc4ccccc43)n2CCc2ccccc2)cc1 | · | – | – | – | – | –
CCC(=O)Nc1nonc1-c1nc2ccccc2n1Cc1ccccc1 | – | – | – | – | – | ?
CC(=O)/C=C(\C)Nc1ccc(-c2cnc(-c3ccccc3)o2)cc1 | – | 8.9µM | ? | ? | – | –
CCOC(=O)c1cc(-c2ccccc2)sc1NC(=O)c1ccc(OC)cc1 | – | – | 3.5µM | – | – | –
CC1=C(C(=O)OC(C)C)C(c2cccc([N+](=O)[O-])c2)n2c(cc(=O)[nH]c2=S)N1 (stereo not drawn) | · | – | 28µM | · | ? | ?
CC(=O)c1c(COC(=O)c2ccccc2)nc2ccccc2[n+]1[O-] | – | – | 14.1µM | – | – | –
SMILES | ALOX15B inhib | IMPase Li cell | HPGD inh | IMPase cell inh | 12-hLO inh | PNC inhibitor
O=C1CSC(=Nc2ccccc2Cl)N1 | – | – | 16µM | – | – | –
CC[C@H]1C(c2cccc(Cl)c2)=NN(c2ccccc2)[C@@H]1CO | ? | 22µM | ? | · | ? | ·
COc1cccc(S(=O)(=O)NCc2ccc(C(=O)NCc3ccco3)cc2)c1 | – | – | – | – | – | ?
Cc1[nH]n(-c2ccccc2)c(=O)c1/C=N/NC(=O)C(C)C | · | – | · | · | · | ·
Cc1cc(N2C(=O)NC(=O)CC2C)c(C)cc1C(C)C (stereo not drawn) | · | – | – | · | – | ?
CCOC(=O)c1c(-c2ccccc2)oc2ccc(O)c(CN3CCN(C)CC3)c12 | · | – | – | · | – | -113.8
O=C1C=CC(=C(c2ccc(O)cc2)c2ccc(O)cc2)C=C1 | ? | – | 14.1µM | · | – | ·
Cc1[nH]nc2c1C(c1ccccc1F)NC2=O (stereo not drawn) | – | – | – | – | – | -103
FC(F)Sc1nnc(-c2cccs2)n1-c1ccccc1 | – | – | – | – | – | -80.1
COc1cccc(N=CC2=C(O)CCCC2=O)c1 | · | – | · | · | · | ·
CCOc1ccc(S(=O)(=O)NC2CCCCCC2)cc1 | · | – | · | · | · | ·
Cc1ccc(CNC(=O)CCCn2c(=O)c3ccccc3n(Cc3ccccc3C)c2=O)cc1 | · | · | · | – | · | ·
CC(C)c1nc2sc3c(=O)n(N)cnc3c2c2c1COC(C)(C)C2 | · | – | ? | – | – | ?
CCCOc1ccc(NC(=O)CC2C(=O)N(C)C(=S)N2Cc2cccs2)cc1 (stereo not drawn) | · | – | – | – | – | -118.9
CC(C)CCNC(=O)C(c1ccc(O)cc1)N(Cc1cccs1)C(=O)C1COc2ccccc2O1 (stereo not drawn) | · | – | – | · | – | –
Cc1ccc(-c2nn3c(C)nnc3s2)cc1NC(=O)c1ccc(-c2cccc(Cl)c2)o1 | – | – | 22µM | – | – | –
COc1cc2ncc(-c3ccccc3)nc2cc1OC | · | – | · | · | · | ·
Nc1nc(SCC(=O)Nc2cccc(C(F)(F)F)c2)n[nH]1 | · | · | · | – | · | ·
COc1ccc(C(=O)c2ccc(OC)cc2O)c(O)c1 | – | · | · | – | – | –
Cc1oc2cc3c(C(=O)N4CCCCC4)c(C)oc3cc2c1C(=O)N1CCCCC1 | – | – | 4.5µM | – | – | –
O=C(C1CCCN(S(=O)(=O)c2cccc3cccnc23)C1)N1CCN(c2ccc(F)cc2)CC1 (stereo not drawn) | – | – | – | – | – | -81
COCCn1c(=O)c(-c2ccc(F)cc2)nc2cnc(OC)nc21 | – | – | · | · | · | ·
COc1ccc(-n2ncc3c(=O)n(Cc4c(F)cccc4Cl)cnc32)cc1 | · | – | · | · | · | ·
C/C=C/Cn1c(SCc2ccccc2)nc2c1c(=O)[nH]c(=O)n2C | ? | – | 20µM | – | – | –
O=C1c2cccc(OCc3ccc(F)cc3)c2CCN1Cc1ccccc1 | · | – | – | – | – | -82
SMILES | ALOX15B inhib | IMPase Li cell | HPGD inh | IMPase cell inh | 12-hLO inh | PNC inhibitor
CCOc1ccccc1NC(=S)N(CCC(C)C)C1CCN(C(C)=O)CC1 | · | – | · | · | · | ·
Cc1cccc(-n2c(N)cc(=O)nc2SCC(=O)Nc2nnc(CC(C)C)s2)c1 | – | – | – | – | – | –
COc1ccccc1-n1c(-c2ccccc2)n[nH]c1=S | · | – | · | · | · | ·
CCOC(=O)/C(=C\c1ccc(OC(F)F)cc1)C1=Nn2c(nnc2-c2ccc(Cl)cc2)SC1 | · | – | 14.1µM | · | – | ?
Cc1sc(NC(=O)c2ccco2)nc1-c1ccccc1 | – | – | 14.1µM | – | – | ?
CC(C)c1nnc(N2C(=O)c3oc4ccccc4c(=O)c3C2c2cccc(O)c2)s1 (stereo not drawn) | · | · | · | – | · | ·
Cc1ccc(-n2c(C)cc(C(=O)NS(=O)(=O)c3ccc(C)cc3)c2C)cc1 | · | – | – | – | – | ?
Cc1ccc(N2CCN(Cc3nnc(-c4ccccc4F)o3)CC2)c(C)c1 | · | · | · | – | · | ·
CN(C)c1ccc(NC(=S)c2ccccn2)cc1 | · | – | 25.1µM | · | – | –
